# Test results as given in PubChem BioAssay (Tox21).
# Activity calls are given as the source filed them. The call rests on the fitted dose curve.
# Molecular target: Gonadotropin-releasing hormone receptor (Homo sapiens) (UniProt P30968)
# Assay: Human gonadotropin-releasing hormone receptor (GnRHR) small molecule agonists, calcium flux assay in GnRHR-HEK293 cells (AID 1920063); further: nearly all actives have a fitted effect of over 35% in size
# Conditions: calcium flux fluorescence, agonist mode; series mostly up to 57.6 µM; activity change: at the top concentration
# Source text: National Center for Advancing Translational Sciences [NCATS]
# Division of Preclinical Innovation [DPI]
# U.S. Environmental Protection Agency [EPA]
# National Institutes of Environmental Health Sciences [NIEHS]
# National Toxicology Program [NTP]
# U.S. Food and Drug Administration [FDA]
# Gonadotropin-releasing hormone receptor (GnRHR) is a G-protein-coupled receptor (GPCR) and acts (through phospholipase C) to increase intracellular inositol trisphosphate and then release intracellular calcium stores. Cell-based GnRHR-Hek293 calcium influx assay is using HEK293 cells that have been genetically engineered to express the human GnRHR, which activity can be measured by calcium signaling. A compound/drug can activate (agonist) GnRHR that can be monitored by levels of intracellular calcium.
# GnRHR-HEK293 cells developed by Codex Corp contain human GnRHR reporter gene, which was stably integrated into HEK 293 cells. The compound activation can be detected by fluorescence intensity via calcium flux assay. This cell line has been used to screen the Tox21 10K compound library to identify GnRHR agonists.
# GnRHR-Hek293 cells were dispensed at 1500cells/4uL/well in 1536-well black wall/clear bottom plates using a multidrop dispenser. After the assay plates were incubated at a 37 C/5% CO2 incubator for 18 hours, 4 uL of Calcium Dye Solution was added to each well. The plates were incubated at 37 C for 1 hour. For agonist mode, 23 nL of compounds dissolved in DMSO, positive controls or DMSO only was transferred to the assay plate by a pin tool station. The fluorescence intensity in the plates was measured using FDSS 7000EX kinetic plate reader with a filter set of Ex/Em=480/540 for 3 min at 1 sec intervals. Each test compound was measured at 15 concentrations and in triplicates.
# On the % scale 0 is the no-effect control and ±100 the full control effect; potency means the concentration at half of the fitted maximal effect.
# Chain of Gonadotropin-releasing hormone receptor (Homo sapiens) (P30968 whole entry, looked up): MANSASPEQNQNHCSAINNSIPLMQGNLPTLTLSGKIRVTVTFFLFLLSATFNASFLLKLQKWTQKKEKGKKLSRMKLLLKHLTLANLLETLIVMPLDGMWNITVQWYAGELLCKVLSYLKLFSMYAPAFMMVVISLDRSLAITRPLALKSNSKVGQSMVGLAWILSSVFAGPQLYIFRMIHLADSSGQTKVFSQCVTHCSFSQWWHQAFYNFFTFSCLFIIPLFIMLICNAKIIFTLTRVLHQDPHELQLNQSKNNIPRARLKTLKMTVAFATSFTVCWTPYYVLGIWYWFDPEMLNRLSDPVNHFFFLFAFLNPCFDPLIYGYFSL
SMILES,activity change,Potency
CNC(=O)c1cnn(-c2nc(N)c3ncn([C@@H]4O[C@H](CO)[C@@H](O)[C@H]4O)c3n2)c1,"0.252% [at 26.4 µM, stronger effect = higher value] (inactive)",
O=C(O)c1cccc(C(=O)O)c1C(=O)O,-0.709% (inactive),
CC(=O)O[C@H]1C[C@@H]2CC[C@@H]3[C@H](CC[C@@]4(C)[C@H]3C[C@H]([N+]3(C)CCCCC3)[C@@H]4OC(C)=O)[C@@]2(C)C[C@@H]1N1CCCCC1,"1.2% [at 26.4 µM, stronger effect = higher value] (inactive)",
O=C(O)c1c(O)c(-c2ccccc2)nc2ccccc12,"-0.74% [at 26.4 µM, stronger effect = higher value] (inactive)",
Cc1ccc(C=O)s1,0.305% (inactive),
CCOC(=O)CC,0.514% (inactive),
C=CC(=O)OCC(O)COc1ccccc1 (stereo not given),-0.44% (inactive),
CCCCCCCCCCCSCC(=O)O,-0.984% (inactive),
CC(C)(C)NCCNC(C)(C)C,-0.403% (inactive),
CCC(=O)C(=O)CC,3.97% (inactive),
CC(C)(C(=O)c1cccnc1)c1cccnc1,"-0.579% [at 26.4 µM, stronger effect = higher value] (inactive)",
C=CC(=O)OCC(CO)(COCC(COC(=O)C=C)(COC(=O)C=C)COC(=O)C=C)COC(=O)C=C,0.162% (inactive),
C[C@@H]1CC[C@@]2(OC1)O[C@H]1C[C@H]3[C@@H]4CC[C@H]5C[C@@H](O)CC[C@]5(C)[C@H]4CC(=O)[C@]3(C)[C@H]1[C@@H]2C,"-0.98% [at 5.22 µM, stronger effect = higher value] (inactive)",
N[C@@H](COP(=O)(O)O)C(=O)O,"0.11% [at 11.8 µM, stronger effect = higher value] (inactive)",
CC[C@H](NC(C)C)[C@H](O)c1ccc(O)c2[nH]c(=O)ccc12,,12 nM (active)
CCN1CCC[C@H]1CNC(=O)c1cc(S(N)(=O)=O)ccc1OC,"-0.95% [at 26.4 µM, stronger effect = higher value] (inactive)",
Cc1ccc(/C=N/n2c(-c3ccccc3)csc2=S)cc1,"-1.67% [at 26.4 µM, stronger effect = higher value] (inactive)",
CN1C[C@H](C(=O)N[C@]2(C)O[C@@]3(O)[C@@H]4CCCN4C(=O)[C@H](Cc4ccccc4)N3C2=O)C[C@@H]2c3cccc4[nH]cc(c34)C[C@H]21,"-0.504% [at 26.4 µM, stronger effect = higher value] (inactive)",
CCOC(C)=O,2.37% (inactive),
CCCCCCCC/C=C\CCCCCCCC(=O)OC,-0.193% (inactive),

SMILES,activity change,Potency
O=C(O)CP(=O)(O)O,"-0.252% [at 26.4 µM, stronger effect = higher value] (inactive)",
Nc1nc(-c2ccccc2)c(Br)c(=O)[nH]1,"-0.586% [at 26.4 µM, stronger effect = higher value] (inactive)",
CCCCCCCCOCCCN,19.6% (inactive),
Cc1ccc(-n2[nH]c(C)c(N=Nc3cccc(-c4cccc(C(=O)O)c4)c3O)c2=O)cc1C,"-1.11% [at 26.4 µM, stronger effect = higher value] (inactive)",
CCCc1ncc(C(=O)O)s1,"-1.43% [at 26.4 µM, stronger effect = higher value] (inactive)",
CCCCCCn1c(=O)c2c(ncn2C)n(C)c1=O,"0.41% [at 26.4 µM, stronger effect = higher value] (inactive)",
COc1ccc(C(=O)Nc2ccccc2)cc1[N+](=O)[O-],5.63% (inactive),
CCCCOCC,-0.0867% (inactive),
Fc1ccc([C@@H]2CCNC[C@H]2COc2ccc3c(c2)OCO3)cc1,"3.69% [at 26.4 µM, stronger effect = higher value] (inactive)",
Clc1ccc2c(c1)CCc1cccnc1C2=C1CCNCC1,"2.29% [at 26.4 µM, stronger effect = higher value] (inactive)",
CCCCCCCCCC(=O)OCC,-0.249% (inactive),
O=C(O)c1cccc(C(=O)O)n1,0.138% (inactive),
CC(C)(C)c1n[nH]c(=S)n(N)c1=O,-0.93% (inactive),
OC1(c2ccc(Cl)c(C(F)(F)F)c2)CCN(CCCC(c2ccc(F)cc2)c2ccc(F)cc2)CC1,"3.73% [at 26.4 µM, stronger effect = higher value] (inactive)",
CCCCCCCCc1ccc(S(=O)(=O)O)cc1,1.33% (inactive),
Cc1cc(C)cc([N+](=O)[O-])c1,-1.84% (inactive),
CCc1cc(S(=O)(=O)O)c2cc(C(C)C)cccc1-2,"-0.152% [at 26.4 µM, stronger effect = higher value] (inactive)",
NC1[C@H]2CN(c3nc4c(cc3F)c(=O)c(C(=O)O)cn4-c3ccc(F)cc3F)C[C@@H]12 (stereo not given in full),"-2.75% [at 26.4 µM, stronger effect = higher value] (inactive)",
CCCCCO,0.945% (inactive),
CC(=O)N[C@@H](CCC(N)=O)C(=O)O,"-0.566% [at 26.4 µM, stronger effect = higher value] (inactive)",
